# This is a sample that favours compounds with a hit; in the whole collection about 1.8% have one here.
# GLP1R ag = activates the human GLP-1 receptor. HEK293 GLP-1R CRE-luciferase, luminescence, 4-6 h; cells express a hypersensitive GLP-1R form. Potency, µM (highest dose often 45.6 µM), inactives show top-dose activation, actives largely listed as activators. 380,000 compounds, 0.007% hits. AID 624172; also: % of control where 0% means no effect
# Target sequence (P43220 whole entry, looked up): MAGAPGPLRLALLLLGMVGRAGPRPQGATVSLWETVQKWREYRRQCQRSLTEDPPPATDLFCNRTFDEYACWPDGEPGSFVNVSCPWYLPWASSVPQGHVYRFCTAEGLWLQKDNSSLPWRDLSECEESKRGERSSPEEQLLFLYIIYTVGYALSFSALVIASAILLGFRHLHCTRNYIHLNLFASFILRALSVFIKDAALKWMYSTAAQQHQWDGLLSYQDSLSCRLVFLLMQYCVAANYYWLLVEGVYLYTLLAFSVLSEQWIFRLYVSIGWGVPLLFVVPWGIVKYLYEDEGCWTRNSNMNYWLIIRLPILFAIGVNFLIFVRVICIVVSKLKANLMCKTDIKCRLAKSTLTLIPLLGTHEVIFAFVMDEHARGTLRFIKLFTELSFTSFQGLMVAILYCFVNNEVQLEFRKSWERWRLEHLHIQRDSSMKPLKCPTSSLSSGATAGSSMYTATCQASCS
# Tb PGK inh = blocks T. brucei phosphoglycerate kinase | P07378 | PGK/GAPDH coupled, Kinase-Glo luminescence, 60 min | Potency, µM (doses to about 57.5 µM), without a hit: top-dose activity change, negative = inhibition, hits mostly inhibitors | 380,000 compounds, 0.043% hits | AID 602233; also: % is scaled to controls: 0 for no effect and ±100 for the full control effect; nearly all actives have a fitted effect of over 60% in size
#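 Recombinant glycosomal PGK reaction used 1,3-bisphosphoglycerate generated in-well by GAPDH (100nM final) in 100mM TEA pH 7.6, 5mM MgCl2, 0.01% Tween-20. After 60 minutes at room temperature, ATP was read by Kinase-Glo Plus luminescence end-point.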
# Pin1 inhibitor = human Pin1 inhibition; Q13526; Pin1 FP peptide displacement, HiFluor488, 10 min; Potency, µM (top dose mostly 115 µM), for inactives: top-dose activity, negative = inhibition, actives largely listed as inhibitors; 390,000 compounds, 0.009% hits; AID 504891; active = well fitted inhibition curve with a large enough effect in the polarisation, with a control signal flat, not every such curve was filed as active; inconclusive = small, poorly fitted or top-dose-only effect, or effect the other way, or a change in a side signal; inactive = no such curve, though single readings can be large or run the other way; the % refers to the polarisation; also: % is scaled to controls: 0 for no effect and ±100 for the full control effect
# Target sequence (Q13526 whole entry, looked up): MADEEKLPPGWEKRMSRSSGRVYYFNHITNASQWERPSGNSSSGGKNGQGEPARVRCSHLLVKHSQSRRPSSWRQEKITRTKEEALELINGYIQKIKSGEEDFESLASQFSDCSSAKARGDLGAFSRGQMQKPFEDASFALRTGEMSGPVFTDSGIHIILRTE
# Tb PFK inh = T. brucei PFK enzyme inhibition | O15648 | 330,000 compounds, 0.17% hits | T. brucei PFK, ADP-Glo luminescence | Potency, µM (top dose mostly 57.5 µM), for the others: top-dose activity, negative = inhibition, actives largely listed as inhibitors;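 also: 0% = uninhibited 1x PFK enzyme wells and -100% = no-enzyme wells; nearly all actives have a fitted effect of over 60% in size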
#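 Luminescent ADP detection (ADP-Glo, two-step: ATP depletion then ADP-to-ATP conversion for luciferase) reported PFK activity after 45 min room-temperature reaction of 1.25 nM enzyme with 0.5 mM F6P and 0.1 mM ATP at pH 8.0.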
# HEK293 tox = cytotoxic in the GLP-1 receptor inverse agonist counter-screen | HEK293 cAMP-luciferase reporter cells, luminescence, 24 h | Potency, µM (titrated, usually from 38.3 µM), inactives show top-dose activity change, negative = inhibition, usual class: inhibitors | 410,000 compounds, 0.13% hits | AID 624418;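 also: loss of luciferase light is scored as toxicity; % is scaled to controls: 0 for no effect and ±100 for the full control effect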
#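 Seeding density was 200 cells/uL; after overnight-length (12 h) culture, 23 nL compounds went on for 24 h at 37 °C. Readout used a luciferase detection reagent, luminescence taken after 12 min at room temperature.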
# GLP-1R inv ag = acts as inverse agonist at human GLP-1 receptor | HEK293 GLP-1R CRE-luciferase, luminescence, 24 h; GLP-1R form is constitutively active | P43220 | 410,000 compounds, 1.6% hits | Potency, µM (doses to about 38.3 µM), inactives show top-dose activity change, negative = inhibition, actives largely listed as inhibitors | AID 624417; also: % is scaled to controls: 0 for no effect and ±100 for the full control effect; nearly all actives have a fitted effect of over 55% in size
#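 HEK293 cells stably co-expressing a cAMP-responsive luciferase reporter and constitutively active GLP-1R were seeded, incubated 12 h, then exposed to compounds for 24 h at 37 C. Luminescence was read 12 min after detection reagent; inverse agonists lower signal.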
# * = called active by the depositor; i = inactive; u = inconclusive; x = no result shown; [ ] = another dose, or the depositor's remark. Unless noted, calls follow the shape of the dose curve; as a rule, active = well fitted curve in the direction sought with a large enough effect; inconclusive = small, poorly fitted or top-dose-only effect, or another doubt; inactive = no such curve, though single readings can be large; an effect the other way counts as inactive or inconclusive. Potency is read from the fitted curve at half-maximal effect.
SMILES,GLP1R ag,Tb PGK inh,Pin1 inhibitor,Tb PFK inh,HEK293 tox,GLP-1R inv ag
Oc1ccc(Cl)cc1Sc1cc(Cl)ccc1O,4%,7%,3%,x,-11%,10µM*
CS(=O)(=O)c1sc(C#N)c2c1C(=O)CC(c1ccccc1)C2 (stereo not drawn),-10%,3%,15%,-8%,11µM*,u
COc1ccc(OC)c(CN2CCCC(C(=O)c3sccc3C)C2)c1 (stereo not drawn),20%,-8%,4%,-3%,-4%,u
COc1ccccc1NS(=O)(=O)c1cccc(NC(=O)Nc2cccc(Cl)c2)c1,-5%,0%,-2%,-13%,u,u
COc1ccc(OC)c(N2C(=O)/C(=C/c3ccco3)C(=O)NC2=S)c1,0%,3.5µM*,u,u,0%,33%
CCOc1ccc(NS(=O)(=O)c2ccc(Cl)c(N=Nc3c(O)[nH]c(=S)[nH]c3=O)c2)cc1Br,-5%,22µM*,x,x,-14%,-8%
CCCOc1ccc(C(=O)C(CN2CCOCC2)c2ccccc2)cc1 (stereo not drawn),-10%,-6%,2%,0%,u,7.1µM*
[Hg+][c]1ccccc1,-8%,x,x,x,x,x
Cn1c(CSCc2ccc(Cl)c(Cl)c2)n[nH]c1=S,1%,-1%,-4%,u,u,u
Cc1cc2ccccc2n1-c1ccc(C(=O)N2CCC(C(=O)NCc3ccc(Cl)cc3)CC2)s1,x,-6%,17%,x,-10%,u
COc1cc(/C=N/NC(=O)CN2CCCCC2)ccc1OCc1ccccc1,17%,21%,0%,-5%,-3%,-26%
CC12CCC(O)CC1CCC1C2CCC2(C)C(C3=CC(=O)OC3)C(O)CC12O (stereo not drawn),-18%,-3%,-14%,x,-2%,u
C[C@]12CC[C@H](O)C[C@H]1CC[C@@H]1[C@@H]2CC[C@]2(C)[C@@H](C3=CC(=O)OC3)CC[C@]12O,-10%,0%,6%,2%,u,0.5µM*
O=C(Nc1ccc(Cl)c(C(F)(F)F)c1)c1ccc2c(c1)CCN2S(=O)(=O)c1ccccc1,x,-3%,1%,x,-24%,5µM*
O=C(NCC1=C(c2cccc3ccccc23)C[C@@H]2CC[C@H]1N2Cc1ccco1)c1ccc([N+](=O)[O-])cc1,-5%,i,x,x,-28%,3.5µM*
CC(C)c1cc(C(=O)OCC(=O)NC(=O)NCc2ccco2)c(O)c(C(C)C)c1,5%,-10%,u,-4%,u,3.5µM*
CC1(C)CC[C@]2(C(=O)O)CC[C@]3(C)C(=CC[C@@H]4[C@@]5(C)CC[C@H](O[C@@H]6O[C@H](C(=O)O)[C@@H](O)[C@H](O[C@@H]7OC[C@H](O)[C@H](O)[C@H]7O)[C@H]6O)C(C)(C)[C@@H]5CC[C@]43C)[C@@H]2C1,-17%,-9%,x,u,u,u
CCc1ccccc1Nc1nn2c(=O)c3ccc(C(=O)Nc4cc(C)cc(C)c4)cc3nc2s1,-4%,7%,13%,x,-15%,u
Nn1c(SCc2cccc(F)c2)nnc1-c1cccnc1,2%,5%,4%,-1%,u,4%
CC(C)[C@@]1(NC(=O)[C@H]2C[C@H]3c4cccc5[nH]cc(c45)C[C@@H]3N(C)C2)O[C@]2(O)[C@H]3CCCN3C(=O)CN2C1=O (tested in a mixture with another compound),4%,x,x,x,x,x
CC(=O)c1ccccc1OCC(O)CN1CCN(CCN2C(=O)c3cccc4cccc(c34)C2=O)CC1 (stereo not drawn),-1%,2%,3%,3%,11µM*,u
Cc1ccc2nc(-c3ccncc3)cc(C(=O)N3CCC4(CC3)OCCO4)c2c1,-5%,-4%,1%,2%,8%,2%
COc1ccc(OC)c(CC(=O)O)c1,2%,-7%,0%,-1%,-2%,18%
O=C(COc1ccc(Cl)cc1)N(c1ccc(Cl)cc1)C1CN2CCC1CC2 (stereo not drawn),3%,5%,-5%,2%,u,8.9µM*
CCOP(=O)(c1ccc(N(C)C)cc1)C(O)c1ccc(C)cc1 (stereo not drawn),6%,-5%,1%,0%,150%,-5%
SMILES,GLP1R ag,Tb PGK inh,Pin1 inhibitor,Tb PFK inh,HEK293 tox,GLP-1R inv ag
COc1ccc(/C=C2\C(=O)NC(=S)N(C)C2=O)cc1C,2%,10µM*,x,-4%,-1%,-20%
CCOC(=O)C1(c2ccccc2)CCN(CCC(=O)Nc2cccc(Br)c2)CC1,12%,1%,0%,0%,u,3.2µM*
Cc1ccc(-c2nnc(N3CCN(c4ccccn4)CC3)c3ccccc23)cc1,1%,-2%,9%,-21%,11µM*,8.9µM*
CCN1CCN(c2ncc(C(=O)Nc3cc(Cl)ccc3OC)c3ccccc23)CC1,2%,1%,3%,20%,u,1.8µM*
Cc1cc(Nc2cccc(C(F)(F)F)c2)nc2ccc(NC(=O)c3cccnc3)cc12,x,-7%,0%,x,u,4µM*
COc1ccc(NS(=O)(=O)c2cc(N=Nc3c(O)[nH]c(=O)[nH]c3=O)ccc2OC)cc1Br,1%,-5%,x,x,u,46%
COC(=O)C1=C(c2ccc(-c3ccccc3)c(F)c2)C[C@@H]2CC[C@H]1N2C(=O)N1CCC(O)CC1,-5%,i,4%,-9%,-42%,13µM*
CCOC(=O)N1CCN(c2ccc(Cl)c(Cl)c2)CC1,9%,i,-5%,u,3%,-1%
CNc1cc(Cl)c2nonc2c1[N+](=O)[O-],-11%,1%,-18%,-28%,7.9µM*,u
Cc1ccc(-n2sc3ccccc3c2=O)cc1,-3%,3%,7%,9.5µM*,10µM*,u
CCN1CCN(c2ccc(NC(=O)c3ccc4c(c3)[nH]c(=O)n4Cc3ccc(OC)cc3)cc2)CC1,0%,i,0%,-5%,u,u
O=C(COc1ccc(Cl)cc1)N(c1ccccc1Cl)C1CN2CCC1CC2 (stereo not drawn),1%,-3%,-11%,4%,u,2.5µM*
O=C(Nc1ccc(Cl)c(Cl)c1)c1ccco1,5%,2%,-3%,-4%,9%,u
CN1C(=O)C(=Cc2coc3ccccc3c2=O)C(=O)N(C)C1=O,-1%,-5%,-12%,0%,1%,u
Cc1cccc(N(CC(=O)NCCSc2ccc(Cl)cc2)S(=O)(=O)c2ccccc2)c1C,x,-7%,-4%,x,-5%,10µM*
Cc1ccc(S(=O)(=O)N(CC(=O)NCCSc2ccc(Cl)cc2)c2ccccc2C)cc1,x,-6%,66%,x,-3%,11µM*
CCON=O,0%,x,x,x,x,x

# High-throughput results: PubChem BioAssay, National Center for Advancing Translational Sciences (NCATS)
